Bioassay records: PubChem, several laboratories
This is a sample that favours compounds with a hit; in the whole collection about 27% have one here.
CYP2C19 inhib: blockers of cytochrome P450 2C19 activity – biochemical, luminescence, ADME assay, primary screen. inhibition, % at 5 µM. 96,000 compounds, 21% hits. CYP2C19 Supersomes, luciferin-H EGE luminescence, 30 min. P33261;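 active means CYP2C19 inhibition above a set limit at 5 µM in the primary screen, cut at about 50% in these data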;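 further: plate controls were negative control wells for no effect and 2.5 mM tranylcypromine positive control for full effect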
CYP2C19 activ: human CYP2C19 activators, primary screen, biochemical, luminescence; Cytochrome P450 2C19 (Homo sapiens), P33261; recombinant CYP2C19, luciferin-H EGE luminescence; active compounds read high; 0 = fully inhibited enzyme, 1 = untreated enzyme; activation factor at 5 µM; 96,000 tested, under 10 active; AID 1025, 2008;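 active means activation factor of at least 2 at 5 µM in the primary screen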;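 further: 0 = wells with 2.5 mM tranylcypromine and 1 = vehicle-only wells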
CYP2C9 activ: human CYP2C9 activators, primary screen, biochemical, luminescence | 96,000 compounds, 1.4% hits | AID 1024, 2008 | Cytochrome P450 2C9 (Homo sapiens), P11712 | activation factor at 5 µM | recombinant CYP2C9, luciferin-H conversion; active compounds read high; factor 1 = untreated enzyme, 0 = blocked;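 active means activation factor of 2 or more for CYP2C9 at a 5 µM dose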;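 further: 0 = sulfaphenazole-blocked wells and 1 = vehicle-only wells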
Target sequence (P11712 whole entry, looked up): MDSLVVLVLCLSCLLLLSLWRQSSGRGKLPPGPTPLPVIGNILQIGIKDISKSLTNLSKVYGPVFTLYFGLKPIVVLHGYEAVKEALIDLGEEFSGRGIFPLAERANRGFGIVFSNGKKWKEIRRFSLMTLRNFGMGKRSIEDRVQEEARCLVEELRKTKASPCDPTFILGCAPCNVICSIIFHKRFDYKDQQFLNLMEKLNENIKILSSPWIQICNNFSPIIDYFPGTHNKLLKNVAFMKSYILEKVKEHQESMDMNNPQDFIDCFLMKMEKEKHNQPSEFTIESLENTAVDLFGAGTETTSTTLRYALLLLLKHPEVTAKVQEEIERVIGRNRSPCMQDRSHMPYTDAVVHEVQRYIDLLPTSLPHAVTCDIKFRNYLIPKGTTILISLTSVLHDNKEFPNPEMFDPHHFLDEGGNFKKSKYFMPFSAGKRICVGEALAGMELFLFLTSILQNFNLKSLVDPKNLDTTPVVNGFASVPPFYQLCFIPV
CYP2C9 inhib: blockers of cytochrome P450 2C9 activity – biochemical, luminescence, ADME assay, primary screen; P11712; CYP2C9 Supersomes, luciferin-H conversion; inhibition, % at 5 µM; 96,000 compounds, 20% hits;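 active means blocking of liver enzyme CYP2C9 beyond about 50% at 5 µM, limit read from the data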
EphB4 ephrin blk: EphB4-ephrin-B2 interaction antagonists, primary screen, biochemical, TNYL-RAW peptide probe, fluorescence polarization; Ephrin type-B receptor 4 (Homo sapiens), P54760; EphB4 LBD / TNYL-RAW-Alexa532 peptide; inhibition, % at 7 µM; 97,000 compounds, 0.15% hits; AID 720, 2007;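 active means inhibition above the screen-wide mean inhibition plus 3 SD, cut at about 15% in these data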;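 further: 0% = DMSO wells and 100% = excess unlabeled TNYL-RAW peptide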
The depositor's hits bear a star.

What do the screens show for `COC(=O)C(NC(=O)c1ccc(C)cc1)(Nc1cccc(C)n1)C(F)(F)F` (stereo not given)?
EphB4 ephrin blk: 8

What do the screens show for `O=C(c1sc2ccccc2c1Cl)N(Cc1ccccc1Cl)C1CCS(=O)(=O)C1` (stereo not given)?
CYP2C19 inhib: 30; CYP2C19 activ: 0.7; CYP2C9 activ: 0.2; CYP2C9 inhib: 85*; EphB4 ephrin blk: 5

How did O=C(OC(C(=O)NCc1ccc2c(c1)OCO2)c1ccccc1F)c1ccco1 (stereo not given) do in these assays?
CYP2C19 inhib: 46; CYP2C19 activ: 0.5; CYP2C9 activ: 0.3; CYP2C9 inhib: 67*; EphB4 ephrin blk: 2

How did O=C(Cc1ccccc1)N1CCN(C(=O)c2ccco2)CC1 do in these assays?
EphB4 ephrin blk: -7

What do the screens show for `COC(=O)CSc1nnc(CNc2ccc(OC)cc2)n1C`?
CYP2C19 inhib: 58*; CYP2C19 activ: 0.4; CYP2C9 activ: 1; CYP2C9 inhib: -4; EphB4 ephrin blk: 0

Results for Cc1ccc2cc(C)c3nnc(SCC(=O)Nc4nc5c(s4)CCCC5)n3c2c1C ?
CYP2C19 inhib: 40; CYP2C19 activ: 0.6; CYP2C9 activ: 0.5; CYP2C9 inhib: 50*; EphB4 ephrin blk: 1

How did CC(=O)C1=C(O)C(=O)N(c2ccc(S(N)(=O)=O)cc2)C1c1ccc([N+](=O)[O-])cc1 (stereo not given) do in these assays?
CYP2C19 inhib: 18; CYP2C19 activ: 0.8; CYP2C9 activ: 0.1; CYP2C9 inhib: 90*; EphB4 ephrin blk: 0

How did CN(C(=O)NC(=O)C1=C(N2CCOCC2)/C(=C/c2ccccc2)CC1)S(C)(=O)=O do in these assays?
CYP2C19 inhib: 19; CYP2C19 activ: 0.8; CYP2C9 activ: 0.9; CYP2C9 inhib: 6; EphB4 ephrin blk: 0

How did COc1cc(C(=O)N2CCCC(c3nc(-c4cccs4)no3)C2)cc(OC)c1OC (stereo not given) do in these assays?
CYP2C19 inhib: 56*; CYP2C19 activ: 0.4; CYP2C9 activ: 0.5; CYP2C9 inhib: 47; EphB4 ephrin blk: -1

How did O=S(=O)(c1ccccc1)N1CCN(Cc2cccc(Cl)c2)CC1 do in these assays?
CYP2C19 inhib: 70*; CYP2C19 activ: 0.3; CYP2C9 activ: 0.4; CYP2C9 inhib: 61*; EphB4 ephrin blk: 3

How did O=C(CN1C(=O)CSc2ncccc21)NCCN1CCOCC1 do in these assays?
CYP2C19 inhib: -18; CYP2C19 activ: 1.2; CYP2C9 activ: 1.1; CYP2C9 inhib: -14; EphB4 ephrin blk: -4

How did COc1ccc(C(C)=O)cc1COC(=O)c1c(C)noc1C do in these assays?
CYP2C19 inhib: 61*; CYP2C19 activ: 0.4; CYP2C9 activ: 0.5; CYP2C9 inhib: 52*; EphB4 ephrin blk: 1

Results for Cc1cccc(NC(=O)c2sc(Cl)nc2-c2ccccc2)c1 ?
CYP2C19 inhib: 91*; CYP2C19 activ: 0.1; CYP2C9 activ: 0.5; CYP2C9 inhib: 54*; EphB4 ephrin blk: 5

How did CCOc1ccc(NC(=O)CCS(=O)(=O)c2ccc3c(c2)CCCN3C(C)=O)cc1 do in these assays?
CYP2C19 inhib: 43; CYP2C19 activ: 0.6; CYP2C9 activ: 1; CYP2C9 inhib: -1; EphB4 ephrin blk: -3

Results for COc1ccc(OC)c(-n2c(-c3cc(-c4ccc(F)cc4)n[nH]3)n[nH]c2=S)c1 ?
CYP2C19 inhib: 35; CYP2C19 activ: 0.6; CYP2C9 activ: 1.1; CYP2C9 inhib: -11; EphB4 ephrin blk: -2

How did Cc1ccc(NCc2nc3ccccc3n2C)cc1 do in these assays?
CYP2C19 inhib: 96*; CYP2C19 activ: 0; CYP2C9 activ: 0.7; CYP2C9 inhib: 31; EphB4 ephrin blk: -5

What do the screens show for `COc1ccc(C(=O)Nc2cccc(OC(=O)c3ccc(C)c(C)c3)c2)cc1`?
CYP2C19 inhib: 27; CYP2C19 activ: 0.7; CYP2C9 activ: 0.3; CYP2C9 inhib: 70*; EphB4 ephrin blk: 1

What do the screens show for `COc1ccc(-n2c(Cc3cccn3C)nnc2SCC(=O)Nc2ccc(C)cc2)cc1`?
CYP2C19 inhib: 14; CYP2C19 activ: 0.9; CYP2C9 activ: 0.5; CYP2C9 inhib: 53*

How did CCOC(=O)CCc1c(C)c2ccc(OC(C)C(=O)OCC)c(C)c2oc1=O (stereo not given) do in these assays?
CYP2C19 inhib: 17; CYP2C19 activ: 0.8; CYP2C9 activ: 0.5; CYP2C9 inhib: 50; EphB4 ephrin blk: -2

Results for O=C(CN1CCN(S(=O)(=O)c2ccc(Br)cc2)CC1)Nc1ccc2c(c1)OCO2 ?
CYP2C19 inhib: 81*; CYP2C19 activ: 0.2; CYP2C9 activ: 0.4; CYP2C9 inhib: 63*; EphB4 ephrin blk: 3

Results for COc1ccccc1NC(=S)NCCc1ccccc1 ?
CYP2C19 inhib: 82*; CYP2C19 activ: 0.2; CYP2C9 activ: 0.9; CYP2C9 inhib: 5; EphB4 ephrin blk: 6
